We go through 25 compounds from PubChem BioAssay (Tox21).

Unmarked numbers belong to inactive results. Inconclusive results are not listed. Activity calls are given as the source filed them. Unless noted, calls follow the shape of the full dose curve.

A short description of experiment [1]: qHTS assay to identify small molecule antagonists of the estrogen receptor beta (ER-beta) signaling pathway - cell viability counter screen (AID 1259382; active = well fitted curve in the direction sought with a large enough effect in the repeat runs; an effect the other way counts as inactive or inconclusive;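 also: HEK293T cells carrying ER-beta-UAS-bla reporter stimulated with estradiol; series mostly up to about 92 µM; nearly all actives have a fitted effect of over 55% in size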). In short, it runs like this:
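ER-beta-UAS-bla HEK293T cells in 2% charcoal-stripped FBS medium, treated with compound plus 1 nM 17-beta-estradiol for 16 h at 37C. Viability read by CellTiter-Glo luminescence after 30 min at room temperature in the same wells.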

In experiment [2] the target is Estrogen receptor (Homo sapiens) (UniProt P03372). Description: qHTS assay to identify small molecule agonists of the estrogen receptor alpha (ER-alpha) signaling pathway in the presence of an antagonist (AID 1259383). Also: top concentration of the series differs between compounds; nearly all actives have a fitted effect of over 15% in size. In short, it runs like this:
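VM7Luc4E2 cells express endogenous full-length ER-alpha with an ERE-luciferase reporter and were hormone-deprived for 5 days. Compounds at 15 concentrations were added with 10.0nM ICI-182,780 for 22hr at 37C. Luminescence was read with ONE-Glo.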

Experiment [3] can be described thus: qHTS assay to identify small molecule agonists or antagonists of the thyroid stimulating hormone receptor (TSHR) signaling pathway - wild type cell line counter screen (AID 1259384). In short, it runs like this: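 Counter screen in untransfected Hek293: compounds (15-point titration, triplicate) plus phosphodiesterase inhibitor Ro20-1724 added after 18 h plating; 30 min RT. Intracellular cAMP via competitive d2/cryptate immunoassay, 1 h incubation.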
A general note: qHTS replaces the single test concentration by a dilution series.

Experiment [4] has as its target Thyrotropin receptor (Homo sapiens) (UniProt P16473). The experiment can be described thus: qHTS assay to identify small molecule antagonists of the thyroid stimulating hormone receptor (TSHR) signaling pathway (AID 1259385). Also: nearly all actives have a fitted effect of over 20% in size. The procedure, abridged: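 Antagonist mode: compound-treated TSHR-expressing HEK293 cells were stimulated with 1.5 ng/mL TSH (final) in presence of Ro20-1724 for 30 min at RT. HTRF cAMP detection after 1 h; each compound tested at 15 concentrations, triplicate.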

A short description of experiment [5]: qHTS assay to identify small molecule agonists of the estrogen receptor alpha (ER-alpha) signaling pathway in the presence of an antagonist - cell viability counter screen (AID 1259386; active = well fitted curve in the direction sought with a large enough effect in the repeat runs; an effect the other way counts as inactive or inconclusive;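 also: series mostly up to about 92 µM; cells exposed to compounds for 22 h at 37 °C before the viability read; nearly all actives have a fitted effect of over 30% in size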). The procedure, abridged: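 Cell viability in VM7Luc4E2 cells (endogenous full-length ER-alpha) measured by CellTiter-Fluor fluorescence in the same wells as the luciferase screen. Cells pre-cultured 5 days in charcoal-stripped serum, then treated 22 h with compounds at 15 concentrations plus 10.0nM ICI-182,780.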

Experiment [6] deals with Progesterone receptor (Homo sapiens) (UniProt P06401). The experiment can be described thus: qHTS assay to identify small molecule agonists of the progesterone receptor (PR) signaling pathway (AID 1346784). Also: nearly all actives have a fitted effect of over 30% in size. Also: potency is read from the fitted curve at half-maximal effect. The procedure, abridged:
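Fluorescence from LiveBLAzer B/G FRET substrate cleavage (2 hr, RT) reported PR activation in PR-UAS-bla HEK 293T cells treated 16 hr at 37C/5% CO2 with compounds; medium contained 2% charcoal-stripped FBS.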

The target is the same in experiment [7]. The experiment can be described thus: qHTS assay to identify small molecule antagonists of the progesterone receptor (PR) signaling pathway (AID 1346795; active = well fitted inhibition curve with a large enough effect in the signal ratio in the repeat runs, not every such curve was filed as active; the % refers to the signal ratio). In short, it runs like this: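 Fluorescence intensity measured 2 hr after adding beta-lactamase FRET substrate to PR-UAS-bla HEK293T cells that had been co-treated 16 hr with compound and 1 nM R5020 (final concentration) in 2% charcoal-stripped FBS.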

Experiment [8] can be described thus: qHTS assay to identify small molecule antagonists of the progesterone receptor (PR) signaling pathway - cell viability counter screen (AID 1346798; active = well fitted curve in the direction sought with a large enough effect in the repeat runs; an effect the other way counts as inactive or inconclusive; also: series mostly up to about 92 µM; nearly all actives have a fitted effect of over 50% in size). In short, it runs like this:
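CellTiter-Glo luminescence; PR-UAS-bla HEK293T, 3,000 cells/well; compound + R5020, 16 hr, 37C/5% CO2; 30 min RT before read.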

Experiment [9] in a line: qHTS assay to identify small molecule agonists of the progesterone receptor (PR) signaling pathway - cell viability counter screen (AID 1346799). Also: nearly all actives have a fitted effect of over 45% in size. The procedure, abridged: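 In parallel with the beta-lactamase readout, cytotoxicity toward PR-UAS-bla HEK293T cells was measured by CellTiter-Glo luminescence following 16 hr compound incubation in 2% charcoal-stripped FBS medium.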

Experiment [10] can be described thus: qHTS assay to identify small molecule antagonists of the TGF-beta/Smad signaling pathway - cell viability counter screen (AID 1346824; active = well fitted curve in the direction sought with a large enough effect in the repeat runs; an effect the other way counts as inactive or inconclusive; also: nearly all actives have a fitted effect of over 50% in size). In short, it runs like this: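 Cytotoxicity counter-screen run in the same wells as the beta-lactamase Smad reporter read: CellTiter-Glo luminescence after 30 min at room temperature. HEK 293T SBE-bla cells had 5 hr compound exposure at 37 C with TGF-beta1 (0.25 ng/mL stock).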

Sequence of Thyrotropin receptor (Homo sapiens) (P16473 whole entry, looked up): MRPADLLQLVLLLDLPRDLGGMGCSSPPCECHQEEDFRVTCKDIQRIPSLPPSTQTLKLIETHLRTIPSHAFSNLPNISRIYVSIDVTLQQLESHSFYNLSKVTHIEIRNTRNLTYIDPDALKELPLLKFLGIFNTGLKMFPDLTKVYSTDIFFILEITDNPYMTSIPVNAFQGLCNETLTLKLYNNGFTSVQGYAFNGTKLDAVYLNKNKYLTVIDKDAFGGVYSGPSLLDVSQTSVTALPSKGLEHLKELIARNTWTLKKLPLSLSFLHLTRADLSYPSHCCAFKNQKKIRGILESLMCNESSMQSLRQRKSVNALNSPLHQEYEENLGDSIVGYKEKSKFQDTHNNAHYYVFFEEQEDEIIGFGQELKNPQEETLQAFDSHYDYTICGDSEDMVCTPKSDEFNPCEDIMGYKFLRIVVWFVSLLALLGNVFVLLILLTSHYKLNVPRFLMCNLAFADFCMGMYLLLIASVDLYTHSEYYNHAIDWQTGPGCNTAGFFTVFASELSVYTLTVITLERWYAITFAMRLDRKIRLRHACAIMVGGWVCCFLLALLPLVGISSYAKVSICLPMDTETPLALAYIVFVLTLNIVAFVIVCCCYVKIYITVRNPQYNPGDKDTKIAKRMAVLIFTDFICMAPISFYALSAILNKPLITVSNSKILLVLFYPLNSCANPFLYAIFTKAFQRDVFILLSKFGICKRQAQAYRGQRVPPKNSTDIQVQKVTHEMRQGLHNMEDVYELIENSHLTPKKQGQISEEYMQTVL
Sequence of Progesterone receptor (Homo sapiens) (P06401 whole entry, looked up): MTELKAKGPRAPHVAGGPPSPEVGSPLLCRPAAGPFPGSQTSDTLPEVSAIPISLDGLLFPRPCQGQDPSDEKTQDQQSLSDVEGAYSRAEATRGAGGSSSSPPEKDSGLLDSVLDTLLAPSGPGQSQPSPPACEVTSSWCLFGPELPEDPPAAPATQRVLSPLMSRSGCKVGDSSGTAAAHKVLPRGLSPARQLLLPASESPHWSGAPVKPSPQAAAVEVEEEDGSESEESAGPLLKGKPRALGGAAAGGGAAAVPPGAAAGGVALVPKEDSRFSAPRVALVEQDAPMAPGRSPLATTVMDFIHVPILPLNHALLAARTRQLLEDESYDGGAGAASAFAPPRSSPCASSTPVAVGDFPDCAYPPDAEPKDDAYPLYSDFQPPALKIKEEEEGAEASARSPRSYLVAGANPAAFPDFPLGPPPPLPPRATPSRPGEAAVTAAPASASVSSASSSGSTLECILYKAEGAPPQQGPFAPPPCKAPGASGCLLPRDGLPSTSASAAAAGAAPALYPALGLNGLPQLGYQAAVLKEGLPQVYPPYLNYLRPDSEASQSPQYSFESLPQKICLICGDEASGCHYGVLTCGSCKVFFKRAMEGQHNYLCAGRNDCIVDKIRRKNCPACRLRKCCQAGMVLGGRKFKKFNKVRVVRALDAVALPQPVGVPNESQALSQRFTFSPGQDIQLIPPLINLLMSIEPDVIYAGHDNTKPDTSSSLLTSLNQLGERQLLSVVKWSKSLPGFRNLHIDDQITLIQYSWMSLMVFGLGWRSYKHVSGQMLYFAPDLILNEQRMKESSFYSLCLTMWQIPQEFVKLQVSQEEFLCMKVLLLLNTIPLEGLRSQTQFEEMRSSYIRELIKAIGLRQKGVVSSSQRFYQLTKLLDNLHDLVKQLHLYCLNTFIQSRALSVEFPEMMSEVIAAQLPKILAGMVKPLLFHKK
Sequence of Estrogen receptor (Homo sapiens) (P03372 whole entry, looked up): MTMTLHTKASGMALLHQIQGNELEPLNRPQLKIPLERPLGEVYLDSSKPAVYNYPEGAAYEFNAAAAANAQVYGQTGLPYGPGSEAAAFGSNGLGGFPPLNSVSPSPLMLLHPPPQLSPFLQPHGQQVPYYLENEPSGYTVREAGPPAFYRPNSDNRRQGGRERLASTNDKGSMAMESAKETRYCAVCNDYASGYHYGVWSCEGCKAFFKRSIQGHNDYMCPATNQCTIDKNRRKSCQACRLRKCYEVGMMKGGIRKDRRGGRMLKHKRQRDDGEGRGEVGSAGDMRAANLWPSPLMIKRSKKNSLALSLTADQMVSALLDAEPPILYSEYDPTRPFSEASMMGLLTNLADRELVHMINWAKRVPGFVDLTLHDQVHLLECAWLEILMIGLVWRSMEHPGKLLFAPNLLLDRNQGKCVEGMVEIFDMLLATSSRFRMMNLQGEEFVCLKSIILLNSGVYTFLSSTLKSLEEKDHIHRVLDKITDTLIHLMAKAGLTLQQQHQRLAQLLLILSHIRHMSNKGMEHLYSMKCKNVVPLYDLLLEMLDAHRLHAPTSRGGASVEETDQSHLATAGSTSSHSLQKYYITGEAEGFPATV

For `CC(=O)OC[C@H]1O[C@@H](OC(C)=O)[C@H](OC(C)=O)[C@@H]1OC(C)=O`, the compound was classed as inactive in experiment [1], in [2], in experiment [3], in experiment [4] and in experiment [10]. The Potency result in experiment [5], in experiment [6], in [7], in experiment [8] and in [9] was “inactive” throughout.
For the compound `CC(C)CCCC(C)CC=O` (stereo unspecified), the compound was called inactive in experiment [1], in experiment [2], in [3], in experiment [4] and in experiment [10]. Besides, the Potency entry in [5], in experiment [6], in experiment [7], in [8] and in experiment [9] was “inactive” each time.
In the case of `CC1CCC(C(C)(C)S)C(=O)C1` (stereo unspecified), the result in experiment [1], in experiment [2], in experiment [3], in experiment [4] and in [10] was inactive. Moreover, the Potency entry in [5], in experiment [6], in experiment [7], in experiment [8] and in experiment [9] was “inactive” throughout.
Take `CNC(=O)C(c1ccccc1)c1ccccc1`: the outcome in [1], in experiment [2], in [3] and in experiment [4] was inactive. The Potency result in [5] and in experiment [6] was “inactive” throughout.
On to `C=CCOc1c(Br)cc(C(C)(C)c2cc(Br)c(OCC=C)c(Br)c2)cc1Br`, for which the call in experiment [1], in [2], in [3] and in experiment [4] was inactive. In addition, the Potency result in [5], in [6] and in [7] was “inactive” in each case.
As for `O=C(COCCOCCOCC(=O)Nc1c(I)cc(I)c(C(=O)O)c1I)Nc1c(I)cc(I)c(C(=O)O)c1I`, the compound was called inactive in experiment [1], in [2], in experiment [3], in experiment [4] and in experiment [10]. For the same compound, the Potency result in [5], in [6], in experiment [7], in [8] and in experiment [9] was “inactive” throughout.
For the compound `O=C(O)c1ccc(OCCN2CCCCC2)cc1`, the result in experiment [1], in experiment [2], in [3] and in experiment [4] was inactive. In addition, the Potency result in [5], in [6], in experiment [7], in experiment [8] and in experiment [9] was “inactive” throughout.
For `CCCCCCCCC(=O)OCC`, the compound was classed as inactive in experiment [1], in [2], in [3], in experiment [4] and in experiment [10]. In addition, the Potency result in experiment [5], in experiment [6], in experiment [7], in experiment [8] and in experiment [9] was “inactive” throughout.
For the compound `CCC(O)C(C)(C)C` (stereo unspecified), the compound was classed as inactive in experiment [1], in experiment [2], in [3], in experiment [4] and in experiment [10]. For the same compound, the Potency entry in experiment [5], in experiment [6], in [7], in experiment [8] and in experiment [9] was “inactive” in each case.
Turning to `CC(C)(c1ccc(Oc2ccc3c(c2)C(=O)OC3=O)cc1)c1ccc(Oc2ccc3c(c2)C(=O)OC3=O)cc1`, the compound was called inactive in experiment [1], in experiment [2], in experiment [3], in [4] and in experiment [10]. Also, the Potency result in [5], in [6], in experiment [7], in experiment [8] and in experiment [9] was “inactive” each time.
With `C=CC(C)(O)CC/C=C(\C)CC` (stereo unspecified), the outcome in experiment [1], in experiment [2], in experiment [3], in experiment [4] and in experiment [10] was inactive. In addition, the Potency result in [5], in [6], in experiment [7], in [8] and in [9] was “inactive” each time.
Consider `CCCCC(CC)CNC(=O)CC(C)OC(=O)CCC(=O)O` (stereo unspecified), for which the outcome in [1], in experiment [2], in experiment [3], in experiment [4] and in [10] was inactive. Moreover, the Potency entry in [5], in experiment [6], in experiment [7], in [8] and in experiment [9] was “inactive” throughout.
On to `CNC(=O)NC`, for which the call in [1], in experiment [2], in experiment [3] and in experiment [4] was inactive. Besides, the Potency entry in experiment [5], in experiment [6], in experiment [7] and in experiment [8] was “inactive” throughout.
In the case of `Cc1nc2ccccc2c(=O)o1`, the compound was classed as inactive in [1], in experiment [2], in [3], in [4] and in [10]. Moreover, the Potency result in [5], in experiment [6], in experiment [7], in [8] and in experiment [9] was “inactive” throughout.
Regarding `CC1=CC[C@H](CC=O)C1(C)C`, the outcome in [1], in experiment [2], in experiment [3], in experiment [4] and in experiment [10] was inactive. The Potency result in [5], in experiment [6], in experiment [7], in [8] and in experiment [9] was “inactive” throughout.
Turning to `CC(=O)c1ccc2c(c1)CCCC2`, the call in [1], in [2], in experiment [3] and in experiment [4] was inactive. Moreover, the Potency result in experiment [5], in experiment [6], in experiment [7] and in [8] was “inactive” throughout.
With `CCCCCCCCCCCCC`, the outcome in [1], in experiment [2], in experiment [3], in experiment [4] and in experiment [10] was inactive. The Potency entry in experiment [5], in experiment [6], in experiment [7], in experiment [8] and in experiment [9] was “inactive” throughout.
`CCCCCCCC/C=C\CCCCCCCC(=O)OC[C@@H](O)[C@H]1OC[C@H](O)[C@H]1O`: the compound was called inactive in experiment [1], in experiment [2], in experiment [3], in [4] and in experiment [10]. In addition, the Potency entry in [5], in [6], in [7], in experiment [8] and in experiment [9] was “inactive” in each case.
`Cc1cc(C)cc([N+](=O)[O-])c1`: the compound was classed as inactive in experiment [1], in experiment [2], in experiment [3], in [4] and in experiment [10]. In addition, the Potency entry in experiment [5], in [6], in experiment [7], in [8] and in experiment [9] was “inactive” each time.
For the compound `Cc1cccc(C(=O)O)c1[N+](=O)[O-]`, the compound was called inactive in experiment [1], in [2], in [3] and in [4]. In addition, the Potency entry in [5], in experiment [6], in experiment [7], in [8] and in [9] was “inactive” each time.
Consider `CN[C@@H]1[C@H](O)[C@H](NC)[C@H]2O[C@@]3(O)C(=O)C[C@@H](C)O[C@H]3O[C@@H]2[C@H]1O`, for which the outcome in experiment [1], in experiment [2], in experiment [3], in experiment [4] and in experiment [10] was inactive. The Potency entry in experiment [5], in experiment [6], in [7], in experiment [8] and in experiment [9] was “inactive” each time.
For the compound `O=S(=O)(O)CCO`, the outcome in experiment [1], in experiment [2], in experiment [3], in [4] and in experiment [10] was inactive. The Potency result in experiment [5], in experiment [7], in experiment [8] and in experiment [9] was “inactive” in each case. In experiment [6], the Potency is 49.2 µM (active).
Turning to `CC(=O)N1CCN(c2ccc(O)cc2)CC1`, the call in [1], in experiment [2], in [3], in [4] and in [10] was inactive. Besides, the Potency entry in [5], in [6], in experiment [7], in experiment [8] and in experiment [9] was “inactive” in each case.
Turning to `CC(C)(C)c1ccc(C=O)cc1`, the compound was classed as inactive in [1], in experiment [2], in [3], in [4] and in [10]. The Potency entry in experiment [5], in [6], in experiment [7], in [8] and in [9] was “inactive” throughout.
For `COc1cccc2sc(N)nc12`, the outcome in [1], in experiment [2], in [3] and in experiment [4] was inactive. Moreover, the Potency result in experiment [5], in [7], in [8] and in experiment [9] was “inactive” in each case. Besides, the Potency in [6] was 43.5 µM (active).
